Experimental data reported in article PMC5540273 (PLoS ONE, 2017).

Key:
Conditions in all cases: concentration: 1 μM, replicates: in singlicate; n = 1
[1] = test system: MAST1
[2] = test system: T1, MEK1
T1 construct: gene MAP2K1

[3] = test system: T2, MEK2
T2 construct: gene MAP2K2

[4] = test system: T3, MEK3
T3 construct: gene MAP2K3

[5] = test system: T4, MEK4
T4 construct: gene MAP2K4

[6] = test system: T5, MEK5
T5 construct: gene MAP2K5

[7] = test system: T6, MEK6
T6 construct: gene MAP2K6

[8] = test system: MELK
[9] = test system: MERTK
[10] = test system: MET
[11] = test system: T7, MINK
T7 construct: gene MINK1

[12] = test system: MKK7
[13] = test system: MKNK1
[14] = test system: MKNK2
[15] = test system: T8, MLCK
T8 construct: gene MYLK3

[16] = test system: T9, MLK1
T9 construct: gene MAP3K9

[17] = test system: MLK2
[18] = test system: MLK3
[19] = test system: MRCKA
[20] = test system: T10, MRCKB
T10 construct: gene CDC42BPB
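Further: KINOMEscan kinase panel screen.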

| SMILES | %Inh [1] [%] | %Inh [2] [%] | %Inh [3] [%] | %Inh [4] [%] | %Inh [5] [%] | %Inh [6] [%] | %Inh [7] [%] | %Inh [8] [%] | %Inh [9] [%] | %Inh [10] [%] | %Inh [11] [%] | %Inh [12] [%] | %Inh [13] [%] | %Inh [14] [%] | %Inh [15] [%] | %Inh [16] [%] | %Inh [17] [%] | %Inh [18] [%] | %Inh [19] [%] | %Inh [20] [%] |
| --- | --- | --- | --- | --- | --- | --- | --- | --- | --- | --- | --- | --- | --- | --- | --- | --- | --- | --- | --- | --- |
| Fc1ccc(-c2nc3n(c2-c2ccncc2)CCS3)cc1 [GI98581] | 0 | 0 | 0 | 0 | 12 | 14 | 0 | 5 | 12 | 0 | 45 | 0 | 0 | 2 | 15 | 3 | 19 | 21 | 2 | 25 |
| Cc1c(Cn2c(C)c(C)n3c(=O)cc(N4CCOCC4)nc23)cccc1C(F)(F)F [GSK2328680] | 0 | 0 | 0 | 0 | 0 | 0 | 0 | 1 | 0 | 0 | 0 | 0 | 0 | 0 | 0 | 0 | 0 | 8 | 0 | 6 |
| COc1ccc(CSc2nnc(-c3ccc4nccn4c3)o2)cc1C(F)(F)F | 0 | 13 | 21 | 43 | 51 | 0 | 0 | 16 | 5 | 2 | 12 | 0 | 0 | 0 | 2 | 0 | 4 | 3 | 3 | 20 |
| COc1ccc(-c2coc3ccc(-c4nnc(C)o4)cc23)cc1 | 0 | 0 | 4 | 0 | 1 | 0 | 0 | 0 | 8 | 0 | 0 | 0 | 0 | 0 | 0 | 0 | 5 | 1 | 0 | 0 |
| CC(=O)c1c(C)c2cnc(Nc3ccc(N4CCNCC4)cn3)nc2n(C2CCCC2)c1=O | 0 | 0 | 0 | 0 | 0 | 1 | 0 | 5 | 0 | 0 | 0 | 0 | 0 | 0 | 8 | 0 | 0 | 0 | 0 | 35 |
| O=C(Nc1n[nH]c2cc(-c3ccsc3)ccc12)C1CC1 [SB-732932] | 36 | 11 | 16 | 17 | 18 | 50 | 0 | 0 | 14 | 0 | 67 | 8 | 0 | 54 | 65 | 3 | 0 | 0 | 13 | 0 |
| CC(C)c1ccc(O)cc1Nc1ccnc2ccc(C(F)(F)F)cc12 [GW482059] | 0 | 0 | 0 | 0 | 22 | 1 | 0 | 5 | 13 | 0 | 0 | 0 | 2 | 10 | 0 | 0 | 5 | 13 | 0 | 0 |
| CCn1c(-c2ccccc2)nc2cnccc21 [SB-733416] | 0 | 0 | 0 | 0 | 25 | 37 | 0 | 0 | 24 | 0 | 0 | 16 | 25 | 28 | 0 | 0 | 3 | 7 | 0 | 14 |
| COc1cc2ncnc(Nc3cccc(Br)c3)c2cc1OC.Cl [GI230329] | 20 | 0 | 0 | 0 | 20 | 86 | 0 | 0 | 45 | 0 | 40 | 0 |  | 56 | 19 | 0 | 0 | 24 | 8 | 0 |
| Cc1c(Cn2c3ccccc3n3c(=O)cc(N4CCOCC4)nc23)cccc1C(F)(F)F [GSK2306394] | 0 | 0 | 0 | 0 | 17 | 59 | 0 | 66 | 33 | 0 | 0 | 0 | 0 | 6 | 0 | 0 | 2 | 0 | 0 | 0 |
| Cc1ccccc1-c1cc(-c2c[nH]nc2-c2ccccn2)ccn1 [GW680061] | 6 | 0 | 0 | 0 | 4 | 5 | 0 | 0 | 16 | 0 | 31 | 0 | 9 | 0 | 0 | 0 | 2 | 0 | 0 | 0 |
| Cn1cncc1C(=O)NC1CCN(c2ccnc(Nc3ccc(F)cc3)n2)C1 (stereo not shown) [GSK1379717] | 0 | 0 | 0 | 11 | 28 | 3 | 0 | 0 | 5 | 0 | 0 | 10 | 0 | 5 | 0 | 0 | 0 | 0 | 2 | 0 |
| Cc1ccc(NC(=O)Nc2ccc(Cl)c(C(F)(F)F)c2)cc1-c1ccc(C(=O)Nc2ccncc2)cc1 [GSK1398470] | 0 | 0 | 0 | 0 | 24 | 29 | 0 | 13 | 0 | 13 | 20 | 0 | 3 | 0 | 0 | 10 | 36 | 17 | 1 | 5 |
| CCn1c(-c2c(N)noc2C)nc2cnccc21 [SB-737856] | 0 | 0 | 2 | 0 | 0 | 32 | 70 | 0 | 1 | 0 | 0 | 0 | 0 | 12 | 0 | 0 | 0 | 1 | 8 | 1 |
| CCCCc1nn2ncccc2c1-c1ccnc(NC2CC2)n1 [GW684374] | 0 | 0 | 0 | 8 | 7 | 9 | 10 | 15 | 5 | 0 | 7 | 0 | 0 | 0 | 0 | 0 | 0 | 0 | 0 | 0 |
| CC(C)c1cc(-c2ccc3c(N)n[nH]c3c2)nc(N)n1 [GSK2250882] | 0 | 0 | 0 | 0 | 8 | 29 | 5 | 15 | 21 | 0 | 21 | 0 | 36 | 82 | 16 | 0 | 0 | 18 | 12 | 0 |

| SMILES | %Inh [1] [%] | %Inh [2] [%] | %Inh [3] [%] | %Inh [4] [%] | %Inh [5] [%] | %Inh [6] [%] | %Inh [7] [%] | %Inh [8] [%] | %Inh [9] [%] | %Inh [10] [%] | %Inh [11] [%] | %Inh [12] [%] | %Inh [13] [%] | %Inh [14] [%] | %Inh [15] [%] | %Inh [16] [%] | %Inh [17] [%] | %Inh [18] [%] | %Inh [19] [%] | %Inh [20] [%] |
| --- | --- | --- | --- | --- | --- | --- | --- | --- | --- | --- | --- | --- | --- | --- | --- | --- | --- | --- | --- | --- |
| Cl.Cl.Cl.N#Cc1ccc(CCNc2nccc(-c3cccc(CN4CCNCC4)c3)n2)cc1 [GSK2137462] | 0 | 0 | 0 | 5 | 20 | 35 | 7 | 38 | 20 | 0 | 3 | 0 | 46 | 2 | 0 | 0 | 0 | 0 | 48 | 19 |
| Nc1cccc(-c2ccc3c(N)n[nH]c3c2)n1 [GSK2192730] | 0 | 3 | 22 | 3 | 1 | 31 | 18 | 0 | 0 | 0 | 50 | 0 | 13 | 61 | 76 | 0 | 0 | 0 | 0 | 0 |
| COc1cccc(CNC(=O)NC2CCN(c3ccnc(Nc4ccc(F)cc4)n3)C2)c1 (stereo not shown) [GSK1379723] | 6 | 10 | 0 | 0 | 36 | 53 | 0 | 0 | 26 | 0 | 0 | 31 | 13 | 8 | 0 | 0 | 0 | 0 | 29 | 8 |
| O=C(Nc1n[nH]c2nc(-c3cccs3)c(Br)cc12)C1CCCC1 [SB-743341] | 12 | 15 | 14 | 18 | 23 | 31 | 0 | 0 | 0 | 0 | 8 | 12 | 23 | 67 | 86 | 0 | 38 | 19 | 0 | 0 |
| COc1ccc2cc(-c3nc(-c4ccccc4C(C)C)[nH]c3-c3ccncc3)ccc2c1 [SB-660566] | 2 | 0 | 0 | 0 | 65 | 11 | 45 | 26 | 33 | 0 | 0 | 0 | 5 | 22 | 6 | 0 | 0 | 0 | 4 | 1 |
| Cc1ccc(NC(=O)Nc2ccc(Cl)cc2)cc1-c1ccc(C(=O)Nc2ccncc2)cc1 [GSK1398472] | 0 | 0 | 0 | 0 | 26 | 11 | 0 | 0 | 0 | 0 | 11 | 21 | 10 | 7 | 0 | 0 | 0 | 15 | 16 | 0 |
| COC(=O)c1cccc(NC(=O)NC2CCN(c3ccnc(Nc4ccc(OC)cc4)n3)C2)c1 (stereo not shown) [GSK1379746] | 13 | 0 | 0 | 0 | 34 | 33 | 0 | 0 | 22 | 0 | 0 | 7 | 3 | 2 | 4 | 0 | 0 | 0 | 24 | 0 |
| Cc1cccc2c(-c3ccncn3)c(-c3ccc(F)cc3)nn12 [GW515532] | 7 | 0 | 0 | 0 | 19 | 10 | 0 | 0 | 15 | 0 | 0 | 0 | 0 | 3 | 0 | 0 | 28 | 4 | 0 | 0 |
| CNc1nc(-c2ccc3c(N)n[nH]c3c2)cc(N2C[C@@H](C(=O)Nc3ccccc3)CC[C@H]2C)n1 [GSK2298859] | 0 | 0 | 0 | 0 | 7 | 7 | 0 | 58 | 35 | 0 | 0 | 0 | 0 | 0 | 0 | 0 | 0 | 28 | 10 | 0 |
| COc1ccc(Nc2nccc(N3CCC(NC(=O)C(C)c4ccc(Cl)cc4)CC3)n2)cc1 (stereo not shown) [GSK1379812] | 0 | 0 | 0 | 0 | 5 | 10 | 0 | 0 | 22 | 0 | 51 | 0 | 36 | 5 | 0 | 0 | 0 | 52 | 20 | 0 |
| COc1ccc(Nc2nccc(-c3ccc(NC(=O)c4cc5cc(F)ccc5[nH]4)cc3)n2)cc1 [GSK1229496] | 0 | 0 | 0 | 20 | 0 | 6 | 0 | 0 | 18 | 0 | 4 | 0 | 14 | 0 | 0 | 0 | 0 | 0 | 17 | 0 |
| CN1c2ccc(-c3ccc(C(N)=O)cc3)cc2-c2[nH]ncc2S1(=O)=O | 0 | 41 | 17 | 16 | 0 | 24 | 0 | 10 | 46 | 14 | 53 | 3 | 0 | 0 | 0 | 19 | 26 | 3 | 0 | 3 |
| CS(=O)(=O)Cc1ccc(Nc2nccc(-c3c(-c4cccc(NC(=O)C5CCCCC5)c4)nn4ncccc34)n2)cc1 [GSK350559] | 39 | 32 | 19 | 42 | 16 | 98.3 | 0 | 0 | 12 | 10 | 0 | 21 | 25 | 13 | 3 | 2 | 7 | 13 | 0 | 0 |
| Fc1ccc(-c2nn3cccc(F)c3c2-c2ccncc2)cc1 [GW475620] | 0 | 0 | 0 | 0 | 29 | 8 | 0 | 41 | 3 | 0 | 27 | 16 | 0 | 0 | 0 | 2 | 31 | 18 | 23 | 34 |
| CSc1ccc(-c2nc3n(c2-c2ccncc2)CCC3)cc1 [SKF-105561] | 16 | 1 | 25 | 18 | 0 | 22 | 0 | 18 | 0 | 0 | 15 | 1 | 0 | 20 | 0 | 0 | 0 | 0 | 0 | 0 |
